{
  "source": "PubChem BioAssay (NCATS)",
  "note": "Records with an inconclusive call do not appear. Activity calls are given as the source filed them. Calls follow the shape of the dose curve; as a rule, active = well fitted inhibition curve with a large enough effect; inconclusive = small, poorly fitted or top-dose-only effect; inactive = flat fitted curve, though single readings scatter. % is scaled to controls: 0 for no effect and ±100 for the full control effect.",
  "data": [
    {"target": "Calcium and integrin-binding protein 1 (Homo sapiens) (UniProt Q99828)", "sequence (Q99828 whole entry, looked up)": "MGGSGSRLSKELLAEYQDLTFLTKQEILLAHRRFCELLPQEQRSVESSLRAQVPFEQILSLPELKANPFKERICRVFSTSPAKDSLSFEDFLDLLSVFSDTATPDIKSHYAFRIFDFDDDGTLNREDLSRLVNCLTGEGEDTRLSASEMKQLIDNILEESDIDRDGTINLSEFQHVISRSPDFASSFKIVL", "experiment": "Primary qHTS for Identification of Calcium Integrin Binding Protein 1 (CIB1) Competitor (AID 1508620);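 also: GST tagged CIB1 binding a fluorescein labelled alphaIIb integrin peptide tracer; top concentration of the series differs between compounds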", "conditions": "CIB1-GST / FITC-alphaIIb peptide fluorescence polarization; series mostly up to 114 µM; activity change, negative = inhibition: at the top concentration", "method_in_brief": "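Fluorescence polarization competition: CIB1-GST (1 uM final) preincubated with compound 15 min at room temperature, then FITC-labeled alphaIIb peptide (100 nM final) added for another 15 min. Polarization read at Ex 480/Em 540.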", "values": [
      {"compound": "Cc1ccc2nc3sc(C(=O)NCCN4CCOCC4)cc3cc2c1", "activity change, negative = inhibition": "-6.06% (inactive)"},
      {"compound": "O=C1c2ccccc2C(=O)N1c1cccc(Cl)c1", "activity change, negative = inhibition": "0.117% (inactive)"},
      {"compound": "O=C1CCCC2=C1C(c1ccccc1Cl)N=C(c1ccccn1)N2", "note": "(stereo not given)", "activity change, negative = inhibition": "-9.1% (inactive)"},
      {"compound": "Cc1ccc(OCCn2c(CCNC(=O)c3cc(F)cc(F)c3)nc3ccccc32)cc1", "activity change, negative = inhibition": "-7.19% (inactive)"},
      {"compound": "NCCC(=O)Nc1cccc(-c2nn3c(=O)cc(N4CCNCC4)nc3s2)c1", "activity change, negative = inhibition": "5.57% (inactive)"},
      {"compound": "O=C(Cc1nnc(CNC(=O)c2ccccc2)o1)Nc1cc(C(F)(F)F)ccc1Cl", "activity change, negative = inhibition": "1.14% (inactive)"},
      {"compound": "Cc1ccc(OCCn2c(CCNC(=O)C3CCCCC3)nc3ccccc32)cc1", "Potency": "inactive"},
      {"compound": "N#Cc1nonc1-c1ccccc1", "activity change, negative = inhibition": "1.62% (inactive)"},
      {"compound": "O=C(O)c1ccc2c(c1)C(=O)N([C@H](Cc1ccc(O)cc1)C(=O)O)C2=O", "activity change, negative = inhibition": "-0.01% (inactive)"},
      {"compound": "S=P(c1ccccc1)(c1ccccc1)c1nc(CCCc2ccccc2)n2ccccc12", "activity change, negative = inhibition": "-6.29% (inactive)"},
      {"compound": "Cc1ccc(OCCn2c(CCNC(=O)c3cc([N+](=O)[O-])ccc3[N+](=O)[O-])nc3ccccc32)cc1", "activity change, negative = inhibition": "3.6% (inactive)"},
      {"compound": "Oc1c(CNc2ccccc2)cc(COCc2ccccc2)c2cccnc12", "activity change, negative = inhibition": "-1.21% (inactive)"},
      {"compound": "O=C(COC(=O)CNC(=O)c1ccccc1Cl)Nc1ccccc1Cl", "activity change, negative = inhibition": "1.09% (inactive)"},
      {"compound": "Cc1cc2c(s1)c1cnn(Cc3cc(F)c(Cl)cc3Cl)c(=O)c1n2C", "activity change, negative = inhibition": "-2.19% (inactive)"},
      {"compound": "Cc1cc2c(s1)c1cnn(Cc3ccc(F)c(F)c3F)c(=O)c1n2C", "activity change, negative = inhibition": "5.28% (inactive)"},
      {"compound": "O=[S+]([O-])(c1ccc2c(c1)OCCO2)N1CCN([S+](=O)([O-])c2cc(Cl)ccc2F)CC1", "activity change, negative = inhibition": "3.78% (inactive)"},
      {"compound": "Cn1nnnc1Sc1ncnc2scc(-c3ccc(N)cc3)c12", "activity change, negative = inhibition": "1.53% (inactive)"},
      {"compound": "O=C(CCc1ccccc1Br)NCCc1nc2ccccc2[nH]1", "activity change, negative = inhibition": "0.113% (inactive)"},
      {"compound": "O=S(=O)(Nc1cccc2cccnc12)c1ccccc1O", "activity change, negative = inhibition": "-9.56% (inactive)"},
      {"compound": "Cc1nc(CN=C2NC3=C(C(=O)CCC3)C(c3[nH]ncc3Cl)N2)cs1", "note": "(stereo not given)", "activity change, negative = inhibition": "-2.94% (inactive)"},
      {"compound": "O=C(NCCCc1ccccc1)C1CCN(c2nc(-c3ccc(Br)cc3)cs2)CC1", "activity change, negative = inhibition": "4.01% (inactive)"},
      {"compound": "Cc1ccc2nc3sc(C(=O)N4CCC(C(N)=O)CC4)cc3cc2c1", "activity change, negative = inhibition": "-0.511% (inactive)"},
      {"compound": "O=C1NS(=O)(=O)c2cscc21", "activity change, negative = inhibition": "3.07% (inactive)"},
      {"compound": "CC(=O)Nn1c(C)nc2sc3c(c2c1=O)CCNC3", "activity change, negative = inhibition": "-3.83% (inactive)"},
      {"compound": "COc1ccc(C2=Nn3c(nnc3-c3ccccc3O)SC2)cc1OC", "activity change, negative = inhibition": "-9.78% (inactive)"},
      {"compound": "COc1ccc(C2c3c(ncn(Cc4ccccc4)c3=N)Oc3ccc4ccccc4c32)cc1OC", "note": "(stereo not given)", "activity change, negative = inhibition": "2.88% (inactive)"},
      {"compound": "O=C(O)c1ccc(S(=O)(=O)N[C@H](Cc2ccccc2)C(=O)O)cc1", "activity change, negative = inhibition": "-2.66% (inactive)"},
      {"compound": "O=[S+]([O-])(Nc1ccc(C2CCNCC2)cc1)c1ccc(NCc2ccc(Cl)cc2O)cc1", "activity change, negative = inhibition": "-21.2% (inactive)"},
      {"compound": "COc1ccc(-c2nc3ccccc3c(=O)n2Cc2ccco2)cc1COc1c(C)cccc1C", "activity change, negative = inhibition": "1.13% (inactive)"},
      {"compound": "COC(=O)c1ccc2nc(NC3=NC(c4[nH]ncc4Cl)C4=C(CCCC4=O)N3)oc2c1", "note": "(stereo not given)", "activity change, negative = inhibition": "0.757% (inactive)"},
      {"compound": "CC(C)(C)OC(=O)N1CCN(c2ccc(NCc3ccc(-c4cc(C(F)(F)F)cc(C(F)(F)F)c4)o3)cc2)CC1", "activity change, negative = inhibition": "4.47% (inactive)"},
      {"compound": "O=C(Cc1ccc(Cl)c(Cl)c1)Nc1ccc(S(=O)(=O)Nc2cncnc2)cc1", "activity change, negative = inhibition": "-19.8% (inactive)"},
      {"compound": "Fc1ccc(-c2c(P(=S)(c3ccccc3)c3ccccc3)n3ccccc3[n+]2C/C=C/c2ccccc2)cc1", "activity change, negative = inhibition": "-9.61% (inactive)"},
      {"compound": "CC(C)(C)c1cccc(NC(=O)Nc2nnc(-c3ccncc3)s2)c1", "activity change, negative = inhibition": "-2.11% (inactive)"},
      {"compound": "O=C(Nc1cncc(O)c1)c1cccs1", "activity change, negative = inhibition": "-0.677% (inactive)"},
      {"compound": "COc1cccc(CNc2ccc(S(=O)(=O)Nc3ccc(N4CCNCC4)cc3)cc2)c1O", "activity change, negative = inhibition": "-3.5% (inactive)"},
      {"compound": "Cc1noc(C)c1-c1ccc2ncnc(NCc3ccc(C(F)(F)F)o3)c2c1", "activity change, negative = inhibition": "-0.457% (inactive)"},
      {"compound": "Cc1cccc(-n2cnc3cc(C(=O)N4CCC(C(F)(F)F)CC4)ccc32)c1", "activity change, negative = inhibition": "0.0136% (inactive)"},
      {"compound": "Cc1cccc(Nc2nc(C#N)nc(NC3CCCC3)n2)c1", "activity change, negative = inhibition": "-2.57% (inactive)"},
      {"compound": "COc1ccc(C2Nc3ccccc3C(=O)N2Cc2ccc(C)o2)cc1COc1c(C)cccc1C", "note": "(stereo not given)", "activity change, negative = inhibition": "-5.03% (inactive)"}
    ]}
  ]
}
